# ± gives the standard deviation.
# T1: HaloTag-ATRX ADD domain (163-292)
# T1 chain: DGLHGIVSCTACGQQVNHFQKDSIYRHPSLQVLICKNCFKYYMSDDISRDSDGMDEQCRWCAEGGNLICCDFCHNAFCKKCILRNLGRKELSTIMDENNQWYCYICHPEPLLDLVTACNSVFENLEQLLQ
# Biological target: T1, HaloTag-ATRX ADD domain (163-292)
# Assay: peptide microarray binding signal (635 nm), min-max normalized on array (fraction of array maximum); higher = stronger binding
# Conditions: peptide region: Unmod H3 variant; binder concentration: 50 nM
# Summary of the method: (§1)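 Histone 13-mer peptide–cellulose conjugates were printed in triplicate on nitrocellulose with a Cy3 tracer, then blocked overnight at 4°C. Arrays were probed for 1 h at 4°C with biotin-labelled HaloTag reader fusions (10 nM to 1 μM) plus streptavidin-Alexa Fluor 647, or with rabbit histone antibodies (1:10,000 to 1:2,000) plus anti-rabbit Alexa 647. An Axon GenePix 4000B scanned 635 nm for signal and 532 nm for misprints. Binding signal is the triplicate-spot mean intensity, min-max scaled per library.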
row,Binder,peptide microarray binding signal
1,TGGKAPRKQLATK [Unmod H3 variant T G G K A P R K Q L A T K],0.00389 ± 0.00042
2,ATKAARKSAPSTG [Unmod H3 variant A T K A A R K S A P S T G],0.00285 ± 0.00016
3,VGLFEDTNLCAIH [Unmod H3 variant V G L F E D T N L C A I H],0.00179 ± 3.6e-05
4,ALQEACEAYLVGL [Unmod H3 variant A L Q E A C E A Y L V G L],0.00166 ± 5.9e-05
5,ARTKQTARKSTGG [Unmod H3 variant A R T K Q T A R K S T G G],0.00445 ± 0.00012
6,RKSAPSTGGVKKP [Unmod H3 variant R K S A P S T G G V K K P],0.002821 ± 2.4e-05
7,ALQEASEAYLVGL [Unmod H3 variant A L Q E A S E A Y L V G L],0.001818 ± 8.5e-06
8,ATKAARKSAPATG [Unmod H3 variant A T K A A R K S A P A T G],0.00646 ± 0.00048

# Same assay, conditions: peptide region: Unmod H3 variant; binder concentration: 500 nM
row,Binder,peptide microarray binding signal
1,TGGKAPRKQLATK [Unmod H3 variant T G G K A P R K Q L A T K],0.00729 ± 0.00021
2,ATKAARKSAPSTG [Unmod H3 variant A T K A A R K S A P S T G],0.00757 ± 0.00026
3,VGLFEDTNLCAIH [Unmod H3 variant V G L F E D T N L C A I H],0.0031 ± 4.8e-05
4,ALQEACEAYLVGL [Unmod H3 variant A L Q E A C E A Y L V G L],0.00148 ± 3.6e-05
5,ARTKQTARKSTGG [Unmod H3 variant A R T K Q T A R K S T G G],0.00991 ± 0.00023
6,RKSAPSTGGVKKP [Unmod H3 variant R K S A P S T G G V K K P],0.0103 ± 0.00037
7,ALQEASEAYLVGL [Unmod H3 variant A L Q E A S E A Y L V G L],0.00233 ± 5.1e-05
8,ATKAARKSAPATG [Unmod H3 variant A T K A A R K S A P A T G],0.0104 ± 0.0015

# Biological target: HaloTag-ING2 PHD (mouse Ing2 200-280)
# Assay: as above
# Conditions: peptide region: Unmod H3 variant; binder concentration: 10 nM
# Summary of the method: as §1
row,Binder,peptide microarray binding signal
1,TGGKAPRKQLATK [Unmod H3 variant T G G K A P R K Q L A T K],0.00788 ± 0.00069
2,ATKAARKSAPSTG [Unmod H3 variant A T K A A R K S A P S T G],0.0164 ± 0.0095
3,VGLFEDTNLCAIH [Unmod H3 variant V G L F E D T N L C A I H],0.002686 ± 1.5e-05
4,ALQEACEAYLVGL [Unmod H3 variant A L Q E A C E A Y L V G L],0.00179 ± 2.8e-05
5,ARTKQTARKSTGG [Unmod H3 variant A R T K Q T A R K S T G G],0.00824 ± 0.00015
6,RKSAPSTGGVKKP [Unmod H3 variant R K S A P S T G G V K K P],0.00674 ± 8.2e-05
7,ALQEASEAYLVGL [Unmod H3 variant A L Q E A S E A Y L V G L],0.00292 ± 5.6e-05
8,ATKAARKSAPATG [Unmod H3 variant A T K A A R K S A P A T G],0.00776 ± 0.00056

# Same assay, conditions: peptide region: Unmod H3 variant; binder concentration: 100 nM
row,Binder,peptide microarray binding signal
1,TGGKAPRKQLATK [Unmod H3 variant T G G K A P R K Q L A T K],0.00985 ± 0.00081
2,ATKAARKSAPSTG [Unmod H3 variant A T K A A R K S A P S T G],0.00943 ± 0.00062
3,VGLFEDTNLCAIH [Unmod H3 variant V G L F E D T N L C A I H],0.00241 ± 4e-05
4,ALQEACEAYLVGL [Unmod H3 variant A L Q E A C E A Y L V G L],0.00163 ± 4.4e-05
5,ARTKQTARKSTGG [Unmod H3 variant A R T K Q T A R K S T G G],0.01502 ± 0.00015
6,RKSAPSTGGVKKP [Unmod H3 variant R K S A P S T G G V K K P],0.0212 ± 0.0031
7,ALQEASEAYLVGL [Unmod H3 variant A L Q E A S E A Y L V G L],0.00206 ± 7.3e-05
8,ATKAARKSAPATG [Unmod H3 variant A T K A A R K S A P A T G],0.015 ± 0.0022

# Biological target: anti-H3K4me3 antibody ab8580
# Assay: as above
# Conditions: peptide region: Unmod H3 variant; binder concentration: 1:2,000 dilution
# Summary of the method: as §1
row,Binder,peptide microarray binding signal
1,TGGKAPRKQLATK [Unmod H3 variant T G G K A P R K Q L A T K],0.00126 ± 8.1e-05
2,ATKAARKSAPSTG [Unmod H3 variant A T K A A R K S A P S T G],0.00109 ± 3.3e-05
3,VGLFEDTNLCAIH [Unmod H3 variant V G L F E D T N L C A I H],0.000472 ± 9.3e-06
4,ALQEACEAYLVGL [Unmod H3 variant A L Q E A C E A Y L V G L],0.0004342 ± 4.3e-06
5,ARTKQTARKSTGG [Unmod H3 variant A R T K Q T A R K S T G G],0.0014 ± 4.3e-05
6,RKSAPSTGGVKKP [Unmod H3 variant R K S A P S T G G V K K P],0.000963 ± 5e-05
7,ALQEASEAYLVGL [Unmod H3 variant A L Q E A S E A Y L V G L],0.0004719 ± 4.7e-06
8,ATKAARKSAPATG [Unmod H3 variant A T K A A R K S A P A T G],0.00119 ± 3.4e-05

# Same assay, conditions: peptide region: Unmod H3 variant; binder concentration: 1:10,000 dilution
row,Binder,peptide microarray binding signal
1,TGGKAPRKQLATK [Unmod H3 variant T G G K A P R K Q L A T K],0.001541 ± 1.5e-05
2,ATKAARKSAPSTG [Unmod H3 variant A T K A A R K S A P S T G],0.001312 ± 1.3e-05
3,VGLFEDTNLCAIH [Unmod H3 variant V G L F E D T N L C A I H],0.000628 ± 6.7e-06
4,ALQEACEAYLVGL [Unmod H3 variant A L Q E A C E A Y L V G L],0.000628 ± 6.7e-06
5,ARTKQTARKSTGG [Unmod H3 variant A R T K Q T A R K S T G G],0.00205 ± 7.6e-05
6,RKSAPSTGGVKKP [Unmod H3 variant R K S A P S T G G V K K P],0.000799 ± 8.3e-06
7,ALQEASEAYLVGL [Unmod H3 variant A L Q E A S E A Y L V G L],0.000799 ± 8.3e-06
8,ATKAARKSAPATG [Unmod H3 variant A T K A A R K S A P A T G],0.001712 ± 1.6e-05

# Biological target: anti-H3K9me3 antibody ab8898
# Assay: as above
# Conditions: peptide region: Unmod H3 variant; binder concentration: 1:2,000 dilution
# Summary of the method: as §1
row,Binder,peptide microarray binding signal
1,TGGKAPRKQLATK [Unmod H3 variant T G G K A P R K Q L A T K],0.000876 ± 2.6e-05
2,ATKAARKSAPSTG [Unmod H3 variant A T K A A R K S A P S T G],0.000695 ± 2.7e-05
3,VGLFEDTNLCAIH [Unmod H3 variant V G L F E D T N L C A I H],0.000287 ± 7.8e-06
4,ALQEACEAYLVGL [Unmod H3 variant A L Q E A C E A Y L V G L],0.000393 ± 1.4e-05
5,ARTKQTARKSTGG [Unmod H3 variant A R T K Q T A R K S T G G],0.00101 ± 3.2e-05
6,RKSAPSTGGVKKP [Unmod H3 variant R K S A P S T G G V K K P],0.000468 ± 9e-06
7,ALQEASEAYLVGL [Unmod H3 variant A L Q E A S E A Y L V G L],0.000453 ± 1.5e-05
8,ATKAARKSAPATG [Unmod H3 variant A T K A A R K S A P A T G],0.00142 ± 9.9e-05

# Same assay, conditions: peptide region: Unmod H3 variant; binder concentration: 1:10,000 dilution
row,Binder,peptide microarray binding signal
1,TGGKAPRKQLATK [Unmod H3 variant T G G K A P R K Q L A T K],0.000807
2,ATKAARKSAPSTG [Unmod H3 variant A T K A A R K S A P S T G],0.000923 ± 9.6e-06
3,VGLFEDTNLCAIH [Unmod H3 variant V G L F E D T N L C A I H],0.000807
4,ALQEACEAYLVGL [Unmod H3 variant A L Q E A C E A Y L V G L],0.000519 ± 5.6e-06
5,ARTKQTARKSTGG [Unmod H3 variant A R T K Q T A R K S T G G],0.00115
6,RKSAPSTGGVKKP [Unmod H3 variant R K S A P S T G G V K K P],0.000634
7,ALQEASEAYLVGL [Unmod H3 variant A L Q E A S E A Y L V G L],0.000634
8,ATKAARKSAPATG [Unmod H3 variant A T K A A R K S A P A T G],0.00127 ± 1.3e-05

# Biological target: T1, HaloTag-ATRX ADD domain (163-292)
# Assay: as above
# Conditions: peptide region: Unmod H2B variant; binder concentration: 50 nM
# Summary of the method: as §1
row,Binder,peptide microarray binding signal
1,EIQTAVRLLLPGE [Unmod H2B variant E I Q T A V R L L L P G E],0.0176 ± 0.00047
2,KHAVSEGTKAVTK [Unmod H2B variant K H A V S E G T K A V T K],0.00533 ± 0.00061

# Same assay, conditions: peptide region: Unmod H2B variant; binder concentration: 500 nM
row,Binder,peptide microarray binding signal
1,EIQTAVRLLLPGE [Unmod H2B variant E I Q T A V R L L L P G E],0.041 ± 0.0018
2,KHAVSEGTKAVTK [Unmod H2B variant K H A V S E G T K A V T K],0.00738 ± 0.00021

# Biological target: HaloTag-ING2 PHD (mouse Ing2 200-280)
# Assay: as above
# Conditions: peptide region: Unmod H2B variant; binder concentration: 10 nM
# Summary of the method: as §1
row,Binder,peptide microarray binding signal
1,EIQTAVRLLLPGE [Unmod H2B variant E I Q T A V R L L L P G E],0.0245 ± 0.0014
2,KHAVSEGTKAVTK [Unmod H2B variant K H A V S E G T K A V T K],0.00406 ± 5.6e-05

# Same assay, conditions: peptide region: Unmod H2B variant; binder concentration: 100 nM
row,Binder,peptide microarray binding signal
1,EIQTAVRLLLPGE [Unmod H2B variant E I Q T A V R L L L P G E],0.0434 ± 0.0033
2,KHAVSEGTKAVTK [Unmod H2B variant K H A V S E G T K A V T K],0.0122 ± 0.00094

# Biological target: anti-H3K4me3 antibody ab8580
# Assay: as above
# Conditions: peptide region: Unmod H2B variant; binder concentration: 1:2,000 dilution
# Summary of the method: as §1
row,Binder,peptide microarray binding signal
1,EIQTAVRLLLPGE [Unmod H2B variant E I Q T A V R L L L P G E],0.00893 ± 0.00076
2,KHAVSEGTKAVTK [Unmod H2B variant K H A V S E G T K A V T K],0.000906 ± 6.3e-05

# Same assay, conditions: peptide region: Unmod H2B variant; binder concentration: 1:10,000 dilution
row,Binder,peptide microarray binding signal
1,EIQTAVRLLLPGE [Unmod H2B variant E I Q T A V R L L L P G E],0.0164 ± 0.00068
2,KHAVSEGTKAVTK [Unmod H2B variant K H A V S E G T K A V T K],0.0012 ± 3.2e-05

# Biological target: anti-H3K9me3 antibody ab8898
# Assay: as above
# Conditions: peptide region: Unmod H2B variant; binder concentration: 1:2,000 dilution
# Summary of the method: as §1
row,Binder,peptide microarray binding signal
1,EIQTAVRLLLPGE [Unmod H2B variant E I Q T A V R L L L P G E],0.00628 ± 0.00047
2,KHAVSEGTKAVTK [Unmod H2B variant K H A V S E G T K A V T K],0.000378 ± 7.5e-06

# Same assay, conditions: peptide region: Unmod H2B variant; binder concentration: 1:10,000 dilution
row,Binder,peptide microarray binding signal
1,EIQTAVRLLLPGE [Unmod H2B variant E I Q T A V R L L L P G E],0.0106 ± 0.0002
2,KHAVSEGTKAVTK [Unmod H2B variant K H A V S E G T K A V T K],0.000865 ± 9e-06
